In the library only some 3.5% were active in any assay of this set; here they are far more common.
GPR151 activ = activators of human GPR151, primary screen, cell-based, PathHunter beta-arrestin, luminescence; G-protein coupled receptor 151 (Homo sapiens), Q8TDV0; PathHunter beta-arrestin GPR151 cells; activation, % at 11.2 µM; 1% of 650,000 active; in the data active means activation above about 4.9%
FBW7 activator = FBW7 E3 ligase activators, primary screen, biochemical, AlphaScreen, human; F-box/WD repeat-containing protein 7 (Homo sapiens), Q969H0; AlphaScreen FBW7–phospho-cyclin E peptide binding, activator screen; normalized activity (activation), % at 26.1 µM; 0.13% of 650,000 active; in the data active means normalized activity above about 1.9%;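 further: purified mutant Fbw7 with reduced substrate affinity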
Target sequence (Q969H0 whole entry, looked up): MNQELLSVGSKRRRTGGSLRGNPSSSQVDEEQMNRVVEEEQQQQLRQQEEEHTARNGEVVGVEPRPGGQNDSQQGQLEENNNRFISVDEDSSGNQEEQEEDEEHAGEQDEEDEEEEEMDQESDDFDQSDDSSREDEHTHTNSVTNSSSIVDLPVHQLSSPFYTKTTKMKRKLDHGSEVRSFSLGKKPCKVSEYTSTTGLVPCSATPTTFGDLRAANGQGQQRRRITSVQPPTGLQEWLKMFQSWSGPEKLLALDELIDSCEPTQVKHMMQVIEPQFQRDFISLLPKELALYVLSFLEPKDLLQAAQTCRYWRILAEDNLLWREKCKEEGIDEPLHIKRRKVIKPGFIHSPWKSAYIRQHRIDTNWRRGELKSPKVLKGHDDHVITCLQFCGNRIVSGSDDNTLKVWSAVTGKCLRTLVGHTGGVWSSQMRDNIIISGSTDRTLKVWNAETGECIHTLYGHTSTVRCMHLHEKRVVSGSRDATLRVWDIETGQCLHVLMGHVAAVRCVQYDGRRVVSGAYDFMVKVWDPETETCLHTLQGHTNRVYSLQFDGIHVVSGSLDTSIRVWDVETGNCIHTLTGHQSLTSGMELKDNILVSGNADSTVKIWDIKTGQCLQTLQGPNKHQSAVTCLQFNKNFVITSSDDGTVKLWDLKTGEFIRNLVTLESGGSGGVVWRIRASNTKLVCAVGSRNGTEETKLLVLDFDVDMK
MITF primary = MITF inhibitors, primary screen, biochemical, AlphaScreen, human; Microphthalmia-associated transcription factor (Homo sapiens), O75030; AlphaScreen MITF homodimerization, bead proximity signal; inhibition, % at 2.6 µM; 0.91% of 650,000 active; AID 1259374, 2018; in the data active means inhibition above about 50%
TEAD-YAP block = TEAD-YAP interaction inhibition, primary screen, TEAD-YAP interaction inhibitor project, luminescence, HEK-TIYL cells | 1.4% of 640,000 active | inhibition, % at 9.12 µM | TEAD-Gal4/YAP UAS-luciferase luminescence | AID 1259422, 2018; in the data active means inhibition above about 32%
Each line names hits and unclear results; the compound was inactive in the other large screens.

Oc1c(CN2CCOCC2)ccc2cccnc12	MITF primary 95
COc1ccc(OC)c(NC(=O)c2oc3ccccc3c2NC(=O)CC(C)C)c1	none
O=C(Nc1nccs1)c1cc([N+](=O)[O-])ccc1Cl	TEAD-YAP block 44.6
CCc1ccc(N2CC(C(=O)NCC(C)(C)CNC(=O)C3CC(=O)N(c4ccc(CC)cc4)C3)CC2=O)cc1 (stereo not given)	FBW7 activator 4.5
CC(C)Oc1ccc2ccccc2c1/C=C/[N+](=O)[O-]	TEAD-YAP block 36
COc1ccc(-n2nnnc2SCc2nc3ccccc3[nH]2)cc1	none
CCN(CC)S(=O)(=O)c1cccc(C(=O)Nc2nc(COc3ccccc3)cs2)c1	TEAD-YAP block 32
N#Cc1ccc(/C=C(\C(=O)C(=O)O)c2ccc3ccccc3n2)cc1	none
CN(C)c1ccnc2sc(C(N)=O)c(N)c12	TEAD-YAP block 53
C=CCn1c(SCC(=O)Nc2c(C)cccc2CC)nnc1-c1cccc(OC)c1	none
Cc1ccc(N2C(=O)c3cccc4c(N)ccc(c34)C2=O)c2cccnc12	TEAD-YAP block 62.5
CC(=O)Nc1ccccc1NC(=O)CN(C)S(=O)(=O)c1ccc(C)cc1	none
O=C(c1ccco1)N1CCN(C(=O)N2c3ccccc3Sc3ccccc32)CC1	TEAD-YAP block 51
CC(=O)Oc1cccc2ccc(/C=C/c3cccc(F)c3)nc12	TEAD-YAP block 40
CN1C=C/C(=C/c2cccc[n+]2C)c2ccccc21	none
C=CCN1C(=O)NC(=O)/C(=C/C=C/c2ccco2)C1=O	none
C#CCOc1ccc(/C=C2\C(=O)ON=C2C)cc1OC	MITF primary 68
CCN(CC)C(=O)CSc1nc2n[nH]c(C)c2c(=N)n1-c1cccc(OC)c1	TEAD-YAP block 44
c1cc(N2CCOCC2)ccc1Nc1nc(Nc2ccc(N3CCOCC3)cc2)c2ncn(C3CCCCC3)c2n1	MITF primary 52
C=CCOc1c(Cl)cc(CNn2nnnc2N)cc1OC	none
O=C(OCc1ccccc1)N1CCCN(CCc2ccncc2)CC1	FBW7 activator 1.9
Cc1ccc(C(=O)Nc2ccc(S(=O)(=O)N3CCCCC3c3cccnc3)cc2)cc1 (stereo not given)	none
Cc1cc(C(=O)N(CCN2CCOCC2)c2nc3c(F)cc(F)cc3s2)on1	none
Cc1c(Cl)cccc1NC(=O)C1CCCN(c2nnc(N3CCCC3=O)s2)C1 (stereo not given)	none
COc1ccc(N2CCN(c3nc(C)nc4sc(C)cc34)CC2)cc1	none
COc1cccc(NC(=O)Cn2c(C)cc(=O)c3ccccc32)c1	TEAD-YAP block 54
Cn1c(=O)c2c(ncn2CC(=O)Nc2ccccc2)n(C)c1=O	none
CN(Cc1ccccc1)C(=O)c1nc2ccccn2c1CN1CCN(C2CCCC2)CC1	none
O=C(c1cnc(N2CCN(c3ccccn3)CC2)c2ccccc12)N1CCN(Cc2ccc3c(c2)OCO3)CC1	TEAD-YAP block 57
Clc1ccc(CN2CCN(/N=C/c3c(Cl)nc4sccn34)CC2)cc1	TEAD-YAP block 40
CCN1C(=O)N[C@H](c2ccc(Br)cc2)C(C(=O)OC)=C1C	none (no result: TEAD-YAP block)
Cc1c(NC(=O)CSc2nnc3c4ccccc4n(CCc4ccccc4)c3n2)c(=O)n(-c2ccccc2)n1C	TEAD-YAP block 47
O=C(Nc1ccc(S(=O)(=O)NCCc2ccccc2)cc1)c1ccccc1F	none
Cn1nnnc1SCC(=O)c1ccc(S(=O)(=O)N2CCOCC2)cc1	none
Cc1nc(-c2ccc(NC(=O)c3ccccc3)cc2)cs1	TEAD-YAP block 50.7
O=C1CSC2(C(=O)Nc3ccccc32)N1c1cccc([N+](=O)[O-])c1 (stereo not given)	none
Cc1cccc(NC(c2cccc(C)n2)c2ccc3ccc(C)nc3c2O)n1 (stereo not given)	none
c1ccc(Nc2nc(Nc3ccncc3)nc3nc[nH]c23)cc1	none
O=C1CC(NCCCCO)C(=O)N1c1ccc(Br)cc1 (stereo not given)	none
O=C1CC(c2cccc3ccccc23)C2=C(CCCC2=O)N1 (stereo not given)	none
CCc1ccc(Nc2nnc(-c3cc4ccc(O)cc4oc3=O)s2)cc1	TEAD-YAP block 34
COCCCNC(=O)c1ccc(OC)cc1	none
Cc1ccc(C(=O)N[C@H](C(=O)NCc2ccccc2)C(C)C)cc1	none
CC(=O)N(CCc1ccccc1)C1=C(Cl)C(=O)c2ccccc2C1=O	none
Cc1ccc(-c2c[n+]3ccccc3n2-c2ccccc2)cc1	TEAD-YAP block 80.1
C=CCN1C(=O)CCC1CCNCc1cc2c(cc1Cl)OCO2 (stereo not given)	none

Screening results as filed in PubChem.
